{
  "source": "PubChem BioAssay (Tox21)",
  "note": "Results filed as inconclusive are left out. Unmarked numbers belong to inactive results. Activity calls are given as the source filed them. Calls follow the shape of the dose curve; as a rule, active = well fitted cell-killing curve with a large enough effect in the repeat runs; inconclusive = weak or mixed curves, or effect the other way; inactive = flat fitted curve, though single readings scatter. % is scaled to controls: 0 for no effect and ±100 for the full control effect; potency is read from the fitted curve at half-maximal effect.",
  "data": [
    {"test": "qHTS RealTime-Glo MT Cell Viability Assay in HepG2 cells - 0 hour (AID 1224889); also: nearly all actives have a fitted effect of over 50% in size", "conditions": "RealTime-Glo luminescence; series mostly up to 76.8 µM; activity change, negative = cytotoxicity: at the top concentration", "from_the_text": "U.S. Tox21 Program National Center for Advancing Translational Sciences [NCATS] NIH Chemical Genomics Center [NCGC] U.S. Environmental Protection Agency [EPA] National Institutes of Environmental Health Sciences [NIEHS] National Toxicology Program [NTP] U.S. Food and Drug Administration [FDA] Tox21 Assay Overview: Measure of cell viability is critical in the cell-base assay. Analysis of cell viability is necessary for the characterization of cell responses to cytotoxic drugs and environmental stress. A RealTime-Glo MT Cell Viability Assay to monitor cell viability in real time of continues cell culture during 40 hours of compound treatment was used to screen Tox21 10K library compounds in HepG2 cells. The RealTime-Glo MT Cell Viability Assay is a nonlytic, homogeneous, bioluminescent method to measure cell viability in real time using a simple, plate-based method. The assay involves adding NanoLuc luciferase and a cell-permeant prosubstrate to cells in culture. Viable cells reduce the proprietary prosubstrate to generate a substrate for NanoLuc luciferase. This substrate diffuses from cells into the surrounding culture medium, where it is rapidly used by the NanoLuc Enzyme to produce a luminescent signal. The signal correlates with the number of viable cells, making the assay well suited for cytotoxicity studies.\nTox21 Assay Protocol Summary: The mixture of HepG2 cell suspension and reagents were dispensed at 600cells/6 ul/well in 1536-well tissue culture treated black solid bottom plates using a Multidrop dispenser. After the assay plates were incubated at a 37 C/5% CO2 incubator for 5 hours, 23 nL of compounds dissolved in DMSO, positive and negative controls was transferred to the assay plate by a pintool work station. The plates were incubated at 37 C for 40 hours. The luminescence intensity were measured at 0h, 8h, 16h, 24h, 32h and 40h time points using ViewLux plate reader during compound treatment.", "values": [
      {"smiles": "CC/C(=C\\C(=N/O)C(N)=O)C(C)[N+](=O)[O-]", "note": "(stereo not given)", "activity change, negative = cytotoxicity": "-5.68%"},
      {"smiles": "CCCCCCCC/C=C\\CCCCCCCC(N)=O", "activity change, negative = cytotoxicity": "1.05%"},
      {"smiles": "Nc1ccc(C(=O)Nc2ccccc2N)cc1", "activity change, negative = cytotoxicity": "2.42% [at 35.3 µM]"},
      {"smiles": "CN(C)C/C=C(/c1ccc(Br)cc1)c1cccnc1", "activity change, negative = cytotoxicity": "2.34% [at 35.3 µM]"},
      {"smiles": "CC(C)(C)c1cc(O)c(C(C)(C)C)cc1O", "activity change, negative = cytotoxicity": "2.83%"},
      {"smiles": "O=C(O)c1cccc(N(Cc2cccnc2)c2ccc(OC(F)F)c(OC(F)F)c2)c1", "Potency": "17.4 µM (active)"},
      {"smiles": "CC1(C)CCC(C)(C)c2cc(NC(=O)c3ccc(C(=O)O)cc3)ccc21", "activity change, negative = cytotoxicity": "-13% [at 35.3 µM]"},
      {"smiles": "CCc1nn(C2CCCCC2)c2cc(C3(C#N)CCC(C(=O)O)CC3)ccc12", "note": "(stereo not given)", "activity change, negative = cytotoxicity": "-23.3%"},
      {"smiles": "Cn1sccc1=O", "Potency": "inactive"},
      {"smiles": "CC[C@H](C)[C@H](N)C(=O)O", "activity change, negative = cytotoxicity": "6.16% [at 35.3 µM]"},
      {"smiles": "CCCCOC(=O)c1ccccc1C(=O)OCC(CC)CCCC", "note": "(stereo not given)", "activity change, negative = cytotoxicity": "-5.24%"},
      {"smiles": "CC(=O)/C=C/C1C(C)=CCCC1(C)C", "note": "(stereo not given)", "activity change, negative = cytotoxicity": "-0.663%"},
      {"smiles": "CC(=O)/C(C)=C/C1C(C)=CCCC1(C)C", "note": "(stereo not given)", "activity change, negative = cytotoxicity": "12.4%"},
      {"smiles": "FC(F)(F)C(F)(F)C(F)(F)C(F)(F)C(F)(F)C(F)(F)CCI", "activity change, negative = cytotoxicity": "4.25% [at 35.3 µM]"},
      {"smiles": "S=C(S)NCCNC(=S)S", "activity change, negative = cytotoxicity": "-5.62%"},
      {"smiles": "CCCCCCCCCCCCCCCBr", "activity change, negative = cytotoxicity": "-15% [at 35.3 µM]"},
      {"smiles": "CCCCCOC(=O)c1ccc(O)cc1", "activity change, negative = cytotoxicity": "-8.39%"},
      {"smiles": "N#Cc1cc2ccccc2c2ccccc12", "activity change, negative = cytotoxicity": "-0.222%"},
      {"smiles": "O=C=NC1CCC(CC2CCC(N=C=O)CC2)CC1", "note": "(stereo not given)", "activity change, negative = cytotoxicity": "2.4%"},
      {"smiles": "CCCC(C)C", "activity change, negative = cytotoxicity": "1.27%"},
      {"smiles": "C[Si](C)O[Si](C)(C)O[Si](C)(C)O[Si](C)C", "activity change, negative = cytotoxicity": "6.23%"},
      {"smiles": "CCCCCOC(=O)COc1cc(N2C(=O)C3=C(CCCC3)C2=O)c(F)cc1Cl", "activity change, negative = cytotoxicity": "4.46%"},
      {"smiles": "CCN(CC)CCOc1ccc2c(c1)C(=O)c1cc(OCCN(CC)CC)ccc1-2", "activity change, negative = cytotoxicity": "7.23% [at 35.3 µM]"},
      {"smiles": "CCCCOc1ccc(CC(=O)NO)cc1", "activity change, negative = cytotoxicity": "-0.0126% [at 35.3 µM]"},
      {"smiles": "CN(C)CCCNCCCN", "activity change, negative = cytotoxicity": "7.44%"},
      {"smiles": "CCC(C)N(C)C(=O)c1cc2ccccc2c(-c2ccccc2Cl)n1", "note": "(stereo not given)", "Potency": "20 µM (active)"},
      {"smiles": "CN(C)CCCOc1nn(Cc2ccccc2)c2ccccc12", "activity change, negative = cytotoxicity": "-19% [at 35.3 µM]"},
      {"smiles": "CCCCCCc1ccc(N)cc1", "activity change, negative = cytotoxicity": "0.553%"},
      {"smiles": "C=CC[N+]1([C@H]2C[C@H]3[C@@H]4CC[C@H]5C[C@H](OC(C)=O)[C@@H](N6CCCCC6)C[C@]5(C)[C@H]4CC[C@]3(C)[C@H]2OC(=O)CC)CCCCC1", "activity change, negative = cytotoxicity": "4.94% [at 35.3 µM]"},
      {"smiles": "CCCCCCCCN(C)C", "activity change, negative = cytotoxicity": "-0.501%"},
      {"smiles": "COCCCCCCCCOCCC[Si](C)(O[Si](C)(C)C)O[Si](C)(C)C", "activity change, negative = cytotoxicity": "-0.0881%"},
      {"smiles": "OC(CCN1CCCCC1)(c1ccccc1)C1CCCCC1", "note": "(stereo not given)", "activity change, negative = cytotoxicity": "10.7% [at 35.3 µM]"},
      {"smiles": "O=S1(=O)N=C(O)c2ccccc21", "activity change, negative = cytotoxicity": "-8.16% [at 35.3 µM]"},
      {"smiles": "COC(=O)C(C)=O", "activity change, negative = cytotoxicity": "1.1%"},
      {"smiles": "CC(C)CCCCCCOC(=O)c1ccc(C(=O)OCCCCCCC(C)C)c(C(=O)OCCCCCCC(C)C)c1", "activity change, negative = cytotoxicity": "10.7%"},
      {"smiles": "Nc1nc(N)c(-c2ccccc2)s1", "activity change, negative = cytotoxicity": "4.14% [at 35.3 µM]"},
      {"smiles": "CC(C)c1ccccc1C(C)C", "activity change, negative = cytotoxicity": "1%"},
      {"smiles": "CN1CCN(C2=Nc3cc(Cl)ccc3Nc3ccccc32)CC1", "activity change, negative = cytotoxicity": "13.4% [at 35.3 µM]"},
      {"smiles": "O=C(Cl)c1c(Cl)cccc1Cl", "activity change, negative = cytotoxicity": "-8.48%"},
      {"smiles": "c1ccc(CNCc2ccccc2)cc1", "activity change, negative = cytotoxicity": "12%"}
    ]}
  ]
}
